Key:
Assay in all cases: phenotypically active (imaging signature differs from DMSO and reproducible) at any of 0.3-9 uM (binary (1 = active, 0 = inactive)); higher = active
Settings in all cases: treatment time: 24 h
[1] = test system: A549-ACTB-RAB5A
Method in brief: (§1)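 Live-cell features were measured per well and normalised to solvent control wells after fifteen gene-edited A549, HepG2 and WPMY1 reporter lines had been treated for 24 h at 0.3, 1, 3 or 9 µM in four wells each. A condition was deviating when ≥3 of 4 wells sat beyond the 95th percentile of control Euclidean distances. It was reproducible when the median replicate Pearson correlation exceeded the 95th percentile of non-replicates. Phenotypic activity demanded both.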

[2] = test system: A549-CANX-COX4
Method in brief: as §1

[3] = test system: A549-GM130-SQSTM1
Method in brief: as §1

[4] = test system: A549-TP53BP1-CLTA
Method in brief: as §1

[5] = test system: A549-TUBA1B-RELA
Method in brief: as §1

[6] = test system: HepG2-ACTB-RAB5A
Method in brief: as §1

[7] = test system: HepG2-CANX-COX4
Method in brief: as §1

[8] = test system: HepG2-GM130-SQSTM1
Method in brief: as §1

[9] = test system: HepG2-TP53BP1-CLTA
Method in brief: as §1

[10] = test system: HepG2-TUBA1B-RELA
Method in brief: as §1

[11] = test system: WPMY1-ACTB-RAB5A
Method in brief: as §1

[12] = test system: WPMY1-CANX-COX4
Method in brief: as §1

[13] = test system: WPMY1-GM130-SQSTM1
Method in brief: as §1

[14] = test system: WPMY1-TP53BP1-CLTA
Method in brief: as §1

[15] = test system: WPMY1-TUBA1B-RELA
Method in brief: as §1

Measured: phenotypically active

COc1ccc(C(=O)Cc2c(CCN(C)C)cc3c(c2OC)OCO3)c(C(=O)O)c1OC [Narcétine]
inactive: [1] 0 | [2] 0 | [3] 0 | [4] 0 | [5] 0 | [6] 0 | [7] 0 | [8] 0 | [9] 0 | [10] 0 | [11] 0 | [12] 0 | [13] 0 | [14] 0 | [15] 0

CC1=C2[C@H]3OC(=O)[C@@H](C)[C@@H]3CC[C@@]2(C)C=CC1=O [alpha-Santonin]
inactive: [1] 0 | [2] 0 | [3] 0 | [4] 0 | [5] 0 | [6] 0 | [7] 0 | [8] 0 | [9] 0 | [10] 0 | [11] 0 | [12] 0 | [13] 0 | [14] 0 | [15] 0

COc1ccc2c3c1O[C@H]1C(=O)CC[C@@]4(O)[C@@H](C2)N(C)CC[C@]314 [oxycodone]
inactive: [1] 0 | [2] 0 | [3] 0 | [4] 0 | [5] 0 | [6] 0 | [7] 0 | [8] 0 | [9] 0 | [10] 0 | [11] 0 | [12] 0 | [13] 0 | [14] 0 | [15] 0

COc1cc2c3cc1Oc1cc(ccc1O)C[C@@H]1c4c(cc(OC)c(O)c4Oc4cccc(c4)C[C@@H]3N(C)CC2)CC[N+]1(C)C [Tubocurarine chloride pentahydrate (+)]
inactive: [1] 0 | [2] 0 | [3] 0 | [4] 0 | [5] 0 | [6] 0 | [7] 0 | [8] 0 | [9] 0 | [10] 0 | [11] 0 | [12] 0 | [13] 0 | [14] 0 | [15] 0

C[C@H]1CCC2(NC1)O[C@H]1C[C@H]3[C@@H]4CC[C@H]5C[C@@H](O[C@@H]6O[C@H](CO)[C@H](O[C@@H]7O[C@H](CO)[C@@H](O)[C@H](O[C@@H]8OC[C@@H](O)[C@H](O)[C@H]8O)[C@H]7O[C@@H]7O[C@H](CO)[C@@H](O)[C@H](O)[C@H]7O)[C@H](O)[C@H]6O)CC[C@]5(C)[C@H]4CC[C@]3(C)[C@H]1[C@@H]2C (stereo not given in full) [Tomatine]
inactive: [1] 0 | [2] 0 | [3] 0 | [4] 0 | [5] 0 | [6] 0 | [7] 0 | [8] 0 | [9] 0 | [10] 0 | [11] 0 | [12] 0 | [13] 0 | [14] 0 | [15] 0

Oc1ccc2c3c1O[C@H]1[C@@H](O)CC[C@@]4(O)[C@@H](C2)N(CC2CCC2)CC[C@]314 [nalbuphine]
inactive: [1] 0 | [2] 0 | [3] 0 | [4] 0 | [5] 0 | [6] 0 | [7] 0 | [8] 0 | [9] 0 | [10] 0 | [11] 0 | [12] 0 | [13] 0 | [14] 0 | [15] 0

CC(C)[C@H]1C(=O)O[C@@H]2CCN3CC=C(COC(=O)[C@](C)(O)[C@@]1(C)O)[C@H]23 [Trichodesmine]
inactive: [1] 0 | [2] 0 | [3] 0 | [4] 0 | [5] 0 | [6] 0 | [7] 0 | [8] 0 | [9] 0 | [10] 0 | [11] 0 | [12] 0 | [13] 0 | [14] 0 | [15] 0

CN1[C@@H]2CC(=O)C[C@H]1[C@H](O)C2 [6-Hydroxytropinone]
inactive: [1] 0 | [2] 0 | [3] 0 | [4] 0 | [5] 0 | [6] 0 | [7] 0 | [8] 0 | [9] 0 | [10] 0 | [11] 0 | [12] 0 | [13] 0 | [14] 0 | [15] 0

Fc1ccccc1C1=NCC(=S)N(CC(F)(F)F)c2ccc(Cl)cc21 [quazepam]
inactive: [1] 0 | [2] 0 | [3] 0 | [4] 0 | [5] 0 | [6] 0 | [7] 0 | [8] 0 | [9] 0 | [10] 0 | [11] 0 | [12] 0 | [13] 0 | [14] 0 | [15] 0

Nc1ccncc1 [dalfampridine]
inactive: [1] 0 | [2] 0 | [3] 0 | [4] 0 | [5] 0 | [6] 0 | [7] 0 | [8] 0 | [9] 0 | [10] 0 | [11] 0 | [12] 0 | [13] 0 | [14] 0 | [15] 0

C/C(O)=C(/C#N)C(=O)Nc1cc(Br)ccc1Br
inactive: [1] 0 | [2] 0 | [3] 0 | [4] 0 | [5] 0 | [6] 0 | [7] 0 | [8] 0 | [9] 0 | [10] 0 | [11] 0 | [12] 0 | [13] 0 | [14] 0 | [15] 0
